This is a sample that favours compounds with a hit; in the whole collection about 4% have one here.
D1 ag: human D1 receptor agonism. HEK293 T-REx D1 cells, calcium flux, agonist mode. 360,000 compounds, 1% hits. P21728. activation, % at 2 µM. AID 504660; further: 0% is about no effect
Target sequence (P21728 whole entry, looked up): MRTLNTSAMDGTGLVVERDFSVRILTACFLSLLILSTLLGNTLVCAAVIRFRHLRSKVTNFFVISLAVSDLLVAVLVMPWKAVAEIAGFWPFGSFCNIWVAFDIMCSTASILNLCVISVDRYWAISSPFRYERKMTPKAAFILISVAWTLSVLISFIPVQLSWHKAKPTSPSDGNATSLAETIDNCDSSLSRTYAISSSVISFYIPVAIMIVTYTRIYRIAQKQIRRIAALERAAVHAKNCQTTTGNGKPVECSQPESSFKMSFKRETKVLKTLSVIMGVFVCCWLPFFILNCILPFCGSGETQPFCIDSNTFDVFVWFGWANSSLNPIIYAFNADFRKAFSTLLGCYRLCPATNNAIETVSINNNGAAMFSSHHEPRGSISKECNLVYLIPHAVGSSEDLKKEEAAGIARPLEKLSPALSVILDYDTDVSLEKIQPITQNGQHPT
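Agonism was scored from calcium flux recorded over 180 s (1 read/s) after pintool compound addition, following a 10-cycle baseline. Cells were inducible force-coupled HEK293 TREx D1, plated overnight at 30 C and loaded with no-wash calcium dye.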
TRHR agonist: activates the human TRH receptor. TRHR cells, calcium flux fluo-8, FDSS agonist mode. activation, % at 2 µM. 360,000 compounds, 0.18% hits. AID 493084; further: 0% is about no effect
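In this calcium-flux screen, cells bearing human TRHR are dye-loaded with fluo-8, baselined for 10 cycles, then exposed to library compounds; positive kinetic calcium responses during the agonist phase mark hits, with TRH as control.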
D1 antagonist: human D1 dopamine receptor antagonism | P21728 | 360,000 compounds, 3.2% hits | HEK293 TREx D1 cells, calcium flux, dopamine EC80; stronger effect = lower value | activity change, negative = inhibition, % at 10 µM; in the data active means activity change below about -30%; further: on the % scale 0 is the no-effect control and ±100 the full control effect
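Compound effects on dopamine-evoked calcium signalling were measured in tetracycline-induced HEK293 Trex D1 cells. Dopamine at EC80 followed a 180 s compound pre-read, and fluorescence was tracked kinetically for 180 s more.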
D1 potentiator: human D1 dopamine receptor positive modulation. potentiation, % at 10 µM. HEK293 TREx D1 cells, calcium flux, dopamine EC20 potentiation. 360,000 compounds, 0.036% hits. P21728. AID 504651; in the data active means potentiation above about 30%; further: 0% is about no effect
TRHR enhancer: TRH receptor (human) allosteric enhancement | enhancement, % at 2 µM | TRHR cells, fluo-8 calcium fluorescence, EC20 TRH enhancement | 360,000 compounds, 0.66% hits | P34981; in the data active means enhancement above about 30%; further: 0% is about no effect
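TRHR-expressing cells loaded with fluo-8 calcium dye were read kinetically (ex 480/em 530) during compound addition, then stimulated with an EC20 of TRH (10 nM final). Enhancement of the Gq-mediated intracellular calcium response was scored.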
GRP78 ERSR act: inducers of ER stress response in human glioma cells | U87-MG GRP78 promoter luciferase reporter, 16 h | Potency, µM, for the others: top-dose activation, hits mostly activators | 420,000 compounds, 0.02% hits | AID 602332; active means well fitted activation curve with a large enough effect; further: potency means the concentration at half of the fitted maximal effect; series mostly up to about 76 µM; % of control where 0% means no effect; nearly all actives have a fitted effect of over 35% in size
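Stably transfected U87-MG human glioma cells carrying a GRP78-based luminescent sensor were seeded at 1000 cells/well, pin-dosed with compounds and incubated 16 h. Luciferase reagent was then added, and end-point luminescence was read after 10 min at room temperature.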
Starred values were filed as active, the others as inactive. Unless noted, no stated cut-off is given here; in the data, active means activation above about 30%; inactive means the rest.

Screening CCOC(=O)Cc1csc(NC(=O)c2ccc(Br)s2)n1 returned D1 ag 6, TRHR agonist 0, D1 antagonist -36*, D1 potentiator -7 and TRHR enhancer -5.
`CC(=O)c1ccc(OC(C)C(=O)NC2CCCCC2C)cc1` (stereo unspecified) gave D1 ag 6, TRHR agonist 0, D1 antagonist 6, TRHR enhancer 4 and GRP78 ERSR act -1%.
`O=C(NCCc1ccncc1)c1cnn(-c2ncc3c(n2)-c2ccccc2CCC3)c1C1CC1` gave GRP78 ERSR act -5%.
`CCOc1cc(/C=N/NC(=O)c2ccc(CN3CCOCC3)cc2)ccc1OC` gave D1 ag 2, TRHR agonist 0, D1 antagonist 6, D1 potentiator -3, TRHR enhancer -6 and GRP78 ERSR act 0%.
CC1CC(C)CN(CCCNC(=O)c2nn(C)c3c2CS(=O)(=O)c2ccccc2-3)C1 (stereo unspecified) was read as D1 ag -1, TRHR agonist 0, D1 antagonist -42*, D1 potentiator 0, TRHR enhancer 4 and GRP78 ERSR act -7%.
CCOC(=O)c1ccc(N(C(=O)c2ccccc2)c2ccccc2)cc1 was read as GRP78 ERSR act -1%.
`COc1cccc(OCCNC(=O)Nc2cc(F)c(F)cc2Cl)c1` gave D1 ag 9, TRHR agonist -1, D1 antagonist -40*, D1 potentiator 20, TRHR enhancer -5 and GRP78 ERSR act -4%.
O=C(NC(=S)Nc1ccccn1)c1ccc(-c2ccccc2)cc1 was read as D1 ag 6, TRHR agonist 0, D1 antagonist -32*, D1 potentiator -9, TRHR enhancer 1 and GRP78 ERSR act -2%.
O=C(Nc1ccc(S(=O)(=O)Nc2nccs2)cc1)c1cccc(F)c1 was read as D1 ag 6, TRHR agonist 1, D1 antagonist -47*, D1 potentiator -3, TRHR enhancer 2 and GRP78 ERSR act -3%.
For CCn1cc([N+](=O)[O-])c(C(=O)N2N=C(c3cccc4ccccc34)CC2c2ccccc2O)n1 (stereo unspecified) the results were D1 ag 0, TRHR agonist 0, D1 antagonist 12, D1 potentiator 12, TRHR enhancer -9 and GRP78 ERSR act -6%.
`Cc1ccc(NC(=O)COC(=O)CCc2ccc(S(=O)(=O)N3CCOCC3)cc2)cc1F` gave D1 ag 14, TRHR agonist 0, D1 antagonist -31*, D1 potentiator -4, TRHR enhancer -7 and GRP78 ERSR act 1%.
Screening CCOC(=O)N1CCN(C(=O)c2ccc3c(c2)ncn3C2CCCC2)CC1 returned D1 ag 1, TRHR agonist -1, D1 antagonist -12, D1 potentiator -5, TRHR enhancer 34* and GRP78 ERSR act -1%.
`COC(=O)c1cc(CNC(=O)c2ccc(N(C)C)cc2)cc(NC(=O)c2ccccc2Cl)c1` gave GRP78 ERSR act -4%.
For Cc1ncc2c(c1CNS(=O)(=O)N(C)C)CCN(C(=O)/C=C/c1ccccc1F)C2 the results were GRP78 ERSR act -2%.
`CC(C)C(=O)Nc1sc2c(c1C(N)=O)CCN(Cc1ccccc1)C2` gave D1 ag 8, TRHR agonist 2, D1 antagonist 2, D1 potentiator -8, TRHR enhancer 3 and GRP78 ERSR act 2%.
CC(C)(C)NCC(O)COc1c(F)cc(Br)cc1F (stereo unspecified) was read as D1 ag 5, TRHR agonist 0, D1 antagonist -1, D1 potentiator -1, TRHR enhancer 9 and GRP78 ERSR act -2%.
For COc1cc(/C=C/C(=O)O)ccc1O the results were GRP78 ERSR act -1%.
O=C(NNC(=O)C1CC1c1ccccc1)c1ccccc1F (stereo unspecified) was read as D1 ag 3, TRHR agonist 0, D1 antagonist 9, D1 potentiator -5, TRHR enhancer 7 and GRP78 ERSR act 2%.
Screening COC(=O)N(C)C[C@H]1OCc2cnnn2CCCC(=O)N([C@@H](C)CO)C[C@H]1C returned GRP78 ERSR act 2%.
Screening O=C(NN=Cc1c(O)ccc2ccccc12)c1ccncc1 returned GRP78 ERSR act -2%.
`O=C(O)CN1C(=O)/C(=C/c2ccc(N3CCCCC3)o2)SC1=S` gave D1 ag 7, TRHR agonist 0, D1 antagonist -14, D1 potentiator 8, TRHR enhancer -2 and GRP78 ERSR act -6%.
Screening Cc1ccccc1CN(C)C(=O)COC(=O)CSc1ccc([N+](=O)[O-])cc1 returned D1 ag 14, TRHR agonist 0, D1 antagonist -33*, D1 potentiator -5, TRHR enhancer 1 and GRP78 ERSR act -2%.
CC1(C)Cc2cccc(OCC(=O)N3CCN(c4ccccc4F)CC3)c2O1 was read as D1 ag 4, TRHR agonist 0, D1 antagonist -69*, D1 potentiator -4, TRHR enhancer 7 and GRP78 ERSR act 0%.
`CC(OC(=O)C(C)N1C(=O)C2C3C=CC(C4CC34)C2C1=O)C(=O)c1ccccc1` (stereo unspecified) gave D1 ag 10, TRHR agonist 1, D1 antagonist -38*, D1 potentiator 2, TRHR enhancer 15 and GRP78 ERSR act -3%.
Screening Cc1cccc(Nc2nc(-c3c(C)nc4ccccn34)cs2)c1 returned D1 ag 8, TRHR agonist -1, D1 antagonist -46*, D1 potentiator -2, TRHR enhancer 5 and GRP78 ERSR act 4%.
`O=C(COC(=O)c1cc([N+](=O)[O-])ccc1N1CCOCC1)Nc1ccccc1OC(F)F` gave D1 ag 6, TRHR agonist 0, D1 antagonist -31*, D1 potentiator -12, TRHR enhancer -2 and GRP78 ERSR act -2%.
`COc1cccc(NC(=O)Nc2cc(-c3cn4cccnc4n3)ccc2C)c1` gave D1 ag -1, TRHR agonist -1, D1 antagonist 3, D1 potentiator -1, TRHR enhancer -5 and GRP78 ERSR act -4%.
`O=S(=O)(NCC(c1ccco1)N1CCN(c2ccccc2)CC1)c1ccccc1` (stereo unspecified) gave D1 ag -4, TRHR agonist 0, D1 potentiator 0, TRHR enhancer -3 and GRP78 ERSR act -4%.
